The results in this text go back to PubChem BioAssay (NCI).

Structures are written as SMILES. The panel holds about 83,000 compounds, 20% with a hit somewhere; the sample as a whole holds those more often.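 The endpoint reported here, percent growth, reads 100 for growth as untreated, 0 for no net growth and -100 for all cells dead.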 Values without a mark were called inactive. Calls of active or inactive are those of the source. How the source made its calls: active means growth percent below 10; inactive means the rest.

Some test systems named below: HCT-15 colon; HT29 colon; SNB-75 CNS; SNB-19 CNS; U251 CNS; PC-3 prostate; SK-MEL-5 melanoma; UACC-62 melanoma; LOX IMVI melanoma; SK-MEL-28 melanoma; EKVX NSCLC; SN12C renal; UO-31 renal; TK-10 renal; ACHN renal; CAKI-1 renal; A498 renal; CCRF-CEM leukemia; MOLT-4 leukemia.
Common to all, as to assay: NCI-60 one-dose screen, 48 h (100 = growth as untreated, 0 = no growth, -100 = all killed)
Common to all, as to details: 10 µM unless noted

On to `Cc1cc(C(=O)NOCCO)c(Nc2ccc(I)cc2F)n(C)c1=O`, for which the growth is 67.5% in the assay with HCT-15 colon; 7.17% (active) in the assay on HT29 colon; 83.8% in the assay with SNB-75 CNS; 57.9% with SNB-19 CNS; 51.8% with U251 CNS; 106% in the assay on PC-3 prostate. The growth is 50.4% in the assay on SK-MEL-5 melanoma; -1.84% (active) in the assay with UACC-62 melanoma; 26.3% in the assay on LOX IMVI melanoma; 1.47% (active) in the assay on SK-MEL-28 melanoma; 56.7% with EKVX NSCLC; 68.3% in the assay on SN12C renal. The growth was 46.3% in the assay on UO-31 renal; 48% in the assay with TK-10 renal; 64.3% in the assay with ACHN renal; 40.6% in the assay with CAKI-1 renal; -14% (active) in the assay with A498 renal; 85% in the assay with CCRF-CEM leukemia. In addition, the growth in the assay with MOLT-4 leukemia is 83.7%.
Take `CC[C@H](Nc1ncnc2nc[nH]c12)c1nc2cccc(F)c2c(=O)n1-c1ccccc1`: the growth was 88.9% in the assay with HCT-15 colon; 50.4% in the assay on HT29 colon; 25.8% in the assay on SNB-75 CNS; 71.5% in the assay with SNB-19 CNS; 77% with U251 CNS; 50.9% in the assay on PC-3 prostate. Further, the growth was 80.2% in the assay with SK-MEL-5 melanoma; 39.1% in the assay with UACC-62 melanoma; 74.6% in the assay with LOX IMVI melanoma; 69.3% with SK-MEL-28 melanoma; 80.1% in the assay with EKVX NSCLC; 51.6% with SN12C renal. The growth was 31.3% in the assay on UO-31 renal; 17.4% in the assay with TK-10 renal; 41.5% in the assay with ACHN renal; 52.9% in the assay with CAKI-1 renal; -14.3% (active) in the assay with A498 renal; 52.3% in the assay with CCRF-CEM leukemia. Moreover, in the assay on MOLT-4 leukemia, the growth was 62.2%.
As for `COc1ccc(C(=O)c2cc(OC)c(OC)c(OC)c2)cc1/C=C/C(=O)c1ccc(F)cc1`, the growth with HCT-15 colon was 23.9%; in the assay with HT29 colon it was 13.6%; with SNB-75 CNS it was 58.7%; in the assay with SNB-19 CNS it was 71.3%; in the assay with U251 CNS, 34.1%; in the assay with PC-3 prostate, 76.7%. Besides, the growth was 57% with SK-MEL-5 melanoma; 45.5% with UACC-62 melanoma; -56.5% (active) in the assay on LOX IMVI melanoma; 13.1% with SK-MEL-28 melanoma; 90.1% in the assay with EKVX NSCLC; 64.7% in the assay on SN12C renal. Also, the growth is 56.3% in the assay with UO-31 renal; 82.9% with TK-10 renal; -70.3% (active) in the assay with ACHN renal; 81.5% in the assay with CAKI-1 renal; 80.9% in the assay on A498 renal; 2.64% (active) with CCRF-CEM leukemia. Moreover, the growth in the assay with MOLT-4 leukemia was 0.641% (active).
For the compound `CN(C)C1CCN(C(=O)c2ccc(NC(=O)Nc3ccc(-c4nc(N5CCOCC5)nc(N5CCOCC5)n4)cc3)cc2)CC1`, the growth with HCT-15 colon is 74.1% [2.5 µM]; with HT29 colon it was -2.55% [2.5 µM] (active); with SNB-75 CNS it was -51.7% [2.5 µM] (active); in the assay on SNB-19 CNS, 1.85% [2.5 µM] (active); with U251 CNS, -10.5% [2.5 µM] (active); with PC-3 prostate, 3.75% [2.5 µM] (active). In addition, the growth is -39.1% [2.5 µM] (active) in the assay with SK-MEL-5 melanoma; -58.9% [2.5 µM] (active) in the assay with UACC-62 melanoma; 0.487% [2.5 µM] (active) in the assay with LOX IMVI melanoma; -27.6% [2.5 µM] (active) in the assay with SK-MEL-28 melanoma; 40.3% [2.5 µM] in the assay on EKVX NSCLC; 3.23% [2.5 µM] (active) in the assay with SN12C renal. For the same compound, the growth in the assay with UO-31 renal is 32.2% [2.5 µM]; with TK-10 renal, -9.03% [2.5 µM] (active); with ACHN renal it was 55.6% [2.5 µM]; in the assay with CAKI-1 renal, 10.2% [2.5 µM]; in the assay with A498 renal it was -54.1% [2.5 µM] (active); in the assay with CCRF-CEM leukemia, 9.68% [2.5 µM] (active). For the same compound, the growth in the assay on MOLT-4 leukemia is -7.96% [2.5 µM] (active).
Turning to `CC/C(=C(/c1ccc(Cl)cc1)c1ccc(OCCN2CCCCC2)cc1)c1ccc(Cl)cc1`, the growth in the assay on HCT-15 colon is 57.1%; in the assay on HT29 colon, 23%; with SNB-75 CNS it was 85.7%; in the assay on SNB-19 CNS, 85.7%; in the assay with U251 CNS, 62.3%; with PC-3 prostate, 63.7%. The growth with SK-MEL-5 melanoma is 86.9%; in the assay on UACC-62 melanoma, 97%; with LOX IMVI melanoma, 82.2%; in the assay with SK-MEL-28 melanoma it was 98.5%; in the assay on EKVX NSCLC, 57.4%; in the assay on SN12C renal it was 76.5%. For the same compound, the growth was 58.8% in the assay on UO-31 renal; 90.8% in the assay on TK-10 renal; 91.2% in the assay with ACHN renal; 74.4% in the assay on CAKI-1 renal; 94% in the assay on A498 renal; 50.6% in the assay on CCRF-CEM leukemia. Besides, the growth with MOLT-4 leukemia is 69.2%.
Regarding `CCc1nc(C(N)=O)c(Nc2ccc(N3CCC(N4CCN(C)CC4)CC3)c(OC)c2)nc1NC1CCOCC1`, the growth is 25% with HCT-15 colon; -23.9% (active) with HT29 colon; -45.3% (active) in the assay on SNB-75 CNS; 29.8% with SNB-19 CNS; 32% in the assay with U251 CNS; 36.3% in the assay with PC-3 prostate. The growth was 66.4% with SK-MEL-5 melanoma; 25.3% in the assay on UACC-62 melanoma; -84.9% (active) in the assay with LOX IMVI melanoma; 24% with SK-MEL-28 melanoma; 46.6% with EKVX NSCLC; 29.2% with SN12C renal. Moreover, the growth in the assay on UO-31 renal was 4.67% (active); with TK-10 renal it was 25.4%; in the assay on ACHN renal, 29%; in the assay on CAKI-1 renal, 20.2%; with A498 renal it was -92.6% (active); in the assay with CCRF-CEM leukemia it was 6.04% (active). Besides, the growth with MOLT-4 leukemia was 17.2%.
Consider `Cn1c(=O)c(F)c(Nc2ccc(I)cc2F)c2c(=O)n(C[C@@H](O)CO)cnc21`, for which the growth was 54.6% in the assay on HCT-15 colon; 7.51% (active) with HT29 colon; 62.7% in the assay with SNB-75 CNS; 42.6% in the assay on SNB-19 CNS; 31.4% in the assay with U251 CNS; 68.4% in the assay on PC-3 prostate. Also, the growth in the assay with SK-MEL-5 melanoma is 36.3%; in the assay on UACC-62 melanoma it was 0.259% (active); in the assay with LOX IMVI melanoma, 15.3%; in the assay with SK-MEL-28 melanoma, 0.0364% (active); with EKVX NSCLC, 46.6%; in the assay with SN12C renal, 40.1%. The growth in the assay on UO-31 renal was 22.8%; in the assay with TK-10 renal, 41.2%; in the assay on ACHN renal, 50.7%; in the assay with CAKI-1 renal it was 41.7%; with A498 renal, -30.7% (active); in the assay with CCRF-CEM leukemia, 66.8%. Besides, the growth in the assay on MOLT-4 leukemia is 73.7%.
As for `C1=C\COCc2cc(ccc2OCCN2CCCC2)Nc2nccc(n2)-c2cccc(c2)COC/1`, the growth with HCT-15 colon is 1.31% (active); in the assay with HT29 colon, -30.8% (active); in the assay on SNB-75 CNS, -95.8% (active); in the assay with SNB-19 CNS, 1.55% (active); in the assay with U251 CNS, -22.6% (active); with PC-3 prostate it was 0.91% (active). The growth in the assay on SK-MEL-5 melanoma is -96.5% (active); in the assay on UACC-62 melanoma, -68.7% (active); with LOX IMVI melanoma, -70.2% (active); in the assay on SK-MEL-28 melanoma, -41.8% (active); in the assay on EKVX NSCLC it was 0.564% (active); with SN12C renal, -26.6% (active). The growth in the assay on UO-31 renal is -29.2% (active); with TK-10 renal, 55.3%; with ACHN renal, 3.85% (active); with CAKI-1 renal, -44.8% (active); in the assay on A498 renal, -43.3% (active); in the assay with CCRF-CEM leukemia, 4.28% (active). The growth in the assay with MOLT-4 leukemia was -8.61% (active).
Take `O=C(O)C1(Cc2cccc(Nc3nccs3)n2)CCC(Oc2cccc(Cl)c2F)CC1` (centres undefined): the growth in the assay on HCT-15 colon is 70.7%; with HT29 colon, 62.8%; in the assay with SNB-75 CNS it was 95.5%; in the assay on SNB-19 CNS, 75.4%; in the assay on U251 CNS, 60.8%; in the assay with PC-3 prostate, 71.3%. The growth was 70.3% with SK-MEL-5 melanoma; 61.8% with UACC-62 melanoma; 74.6% in the assay on LOX IMVI melanoma; 88.4% with SK-MEL-28 melanoma; 90.9% in the assay with EKVX NSCLC; 73.4% with SN12C renal. The growth with UO-31 renal was 73.5%; in the assay with TK-10 renal it was 63.8%; in the assay on ACHN renal it was 68.4%; with CAKI-1 renal it was 66.9%; in the assay with A498 renal it was 72%; in the assay on CCRF-CEM leukemia, 62.6%. In addition, the growth in the assay with MOLT-4 leukemia is 67.4%.
`Cn1cc(-c2cnn3c(N)c(Br)c([C@@H]4CCCNC4)nc23)cn1`: the growth in the assay on HCT-15 colon was 60.6%; in the assay on HT29 colon it was 23%; with SNB-75 CNS, 20.5%; with SNB-19 CNS, 52.1%; in the assay on U251 CNS, 61%; in the assay with PC-3 prostate, 42.8%. In addition, the growth in the assay on SK-MEL-5 melanoma is 28.6%; in the assay with UACC-62 melanoma, 63.7%; in the assay on LOX IMVI melanoma, 22%; in the assay on SK-MEL-28 melanoma, 72.5%; in the assay on EKVX NSCLC, 58.7%; with SN12C renal, 37.6%. For the same compound, the growth in the assay with UO-31 renal was 28%; in the assay on TK-10 renal it was 33.4%; in the assay on ACHN renal, 19.8%; with CAKI-1 renal, 17.3%; in the assay on A498 renal, -8.93% (active); in the assay with CCRF-CEM leukemia, 19.9%. In the assay on MOLT-4 leukemia, the growth is 7.79% (active).
Take `Cn1ncc(Cl)c1-c1cc(C(=O)N[C@H](CN)Cc2ccc(F)c(F)c2)oc1Cl`: the growth is 6.57% (active) in the assay with HCT-15 colon; -11.7% (active) with HT29 colon; -86.4% (active) with SNB-75 CNS; 2.29% (active) in the assay on SNB-19 CNS; -86.5% (active) in the assay on U251 CNS; -25% (active) with PC-3 prostate. For the same compound, the growth in the assay with SK-MEL-5 melanoma is -96.2% (active); in the assay with UACC-62 melanoma, -78.5% (active); in the assay on LOX IMVI melanoma it was -88.8% (active); with SK-MEL-28 melanoma it was -77.1% (active); with EKVX NSCLC, 6.1% (active); with SN12C renal, 16.5%. Further, the growth was -19.8% (active) in the assay with UO-31 renal; -91% (active) with TK-10 renal; 4.47% (active) in the assay with ACHN renal; -34.2% (active) in the assay with CAKI-1 renal; -78.9% (active) in the assay with A498 renal; 3.82% (active) in the assay on CCRF-CEM leukemia. Moreover, the growth in the assay on MOLT-4 leukemia is -4.62% (active).
